# This excerpt belongs to a sample that is enriched for the strongest signals.
# B1: FimA (Actinomyces oris) (protein)
# chain: MHHHHHHSSGVDLGTENLYFQSNAETPNYGNIKTDATGSLVIHKHLTGGGKDIGTPTGTAQNADDKGPAVEGVVFTAYPITDINLKDPAGWDTISNLSRTGVPDSACANPAAPTLGAHQFGTPKVSPATTKEGLATITEMPVQAYLVCETTTPGDIVQKAKPFVVTIPHPNTAAGADGQWIYDVNVYPKNEAIDVDKTIQAQKLNGYGVGSLIKFPVESTAPTLDAKSFYKYFQLKDTLDERLSEVTATDVSLEGTPLQPTDYKVETKQQTVTVTFTAEGLKKIKAAPGKKVSAVFQGKVTKAGNGAITNRAQVISDTLYAEQPPTPETPPTDPENPPTSDEVISRWGDLSIKKVDTHQQGQTKAGLQGAQFQLYKAKNAYANTCSNEKEGAPIAINGQTTLTTDAQGAIDIKGLFISDSIDGADRDNQVNAMERCYVLVETKAPAGYVLPAGNGAATPVKVKAGEETTDNVTVENTKQSVPGLPLTG
# Legend:
# Assay in all cases: glycan array binding signal (z-score within array); higher = stronger binding
# Conditions in all cases: glycan notation: IUPAC condensed, linker removed
# [1] = biological target: Fuc(a1-2)Gal(b1-3)GalNAc(b1-3)Gal
# Procedure, shortened: (§1)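 Glycan array data were curated from 3228 arrays in the Consortium for Functional Glycomics database and kept only where the protein sequence was available. Glycan names were converted to IUPAC-condensed notation, and columns mapping to the same glycan were averaged. The binding signal is a within-array Z-score, averaged across arrays of the same protein sequence at different concentrations or buffers and across linkers. Negative Z-scores can be read as non-binding.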
# [2] = biological target: Fuc(a1-2)Gal(b1-3)GlcNAc(b1-3)GalNAc
# Procedure, shortened: as §1
# [3] = biological target: Fuc(a1-2)Gal(b1-4)Glc
# Procedure, shortened: as §1
# [4] = biological target: Fuc(a1-2)Gal(b1-4)GlcNAc6S
# Procedure, shortened: as §1
# [5] = biological target: Fuc(a1-2)Gal(b1-4)[Fuc(a1-3)]GlcNAc(b1-2)[Fuc(a1-2)Gal(b1-4)[Fuc(a1-3)]GlcNAc(b1-4)]Man(a1-3)[Fuc(a1-2)Gal(b1-4)[Fuc(a1-3)]GlcNAc(b1-2)Man(a1-6)]Man(b1-4)GlcNAc(b1-4)GlcNAc
# Procedure, shortened: as §1
# [6] = biological target: Fuc(a1-2)Gal(b1-4)[Fuc(a1-3)]GlcNAc(b1-3)Gal(b1-4)[Fuc(a1-3)]GlcNAc(b1-3)Gal(b1-4)[Fuc(a1-3)]GlcNAc
# Procedure, shortened: as §1
# [7] = biological target: Fuc(a1-2)[Gal(a1-3)]Gal(b1-4)GlcNAc(b1-2)Man(a1-3)[Fuc(a1-2)[Gal(a1-3)]Gal(b1-4)GlcNAc(b1-2)Man(a1-6)]Man(b1-4)GlcNAc(b1-4)GlcNAc
# Procedure, shortened: as §1
# [8] = biological target: Fuc(a1-2)[Gal(a1-4)]Gal(b1-4)GlcNAc
# Procedure, shortened: as §1
# [9] = biological target: Fuc(a1-2)[GalNAc(a1-3)]Gal(b1-4)GlcNAc(b1-3)GalNAc
# Procedure, shortened: as §1
# [10] = biological target: Fuc(a1-3)[Gal(b1-4)]GlcNAc(b1-6)GalNAc
# Procedure, shortened: as §1
# [11] = biological target: Fuc(a1-3)[Gal3S(b1-4)]Glc
# Procedure, shortened: as §1
# [12] = biological target: Fuc(a1-3)[GalNAc(b1-4)]GlcNAc
# Procedure, shortened: as §1
# [13] = biological target: Gal(a1-3)Gal(b1-3)GlcNAc
# Procedure, shortened: as §1
# [14] = biological target: Gal(a1-4)Gal(b1-4)GlcNAc(b1-2)Man(a1-3)[Gal(a1-4)Gal(b1-4)GlcNAc(b1-2)Man(a1-6)]Man(b1-4)GlcNAc(b1-4)GlcNAc
# Procedure, shortened: as §1
# [15] = biological target: Gal(b1-3)GalNAc
# Procedure, shortened: as §1
# [16] = biological target: Gal(b1-3)GalNAc(b1-4)Gal(b1-4)Glc
# Procedure, shortened: as §1
# [17] = biological target: Gal(b1-3)GlcNAc(a1-6)Gal(b1-4)GlcNAc
# Procedure, shortened: as §1
# [18] = biological target: Gal(b1-3)GlcNAc(b1-3)Gal(b1-4)GlcNAc(b1-2)Man(a1-3)[Gal(b1-3)GlcNAc(b1-3)Gal(b1-4)GlcNAc(b1-2)Man(a1-6)]Man(b1-4)GlcNAc(b1-4)GlcNAc
# Procedure, shortened: as §1
# [19] = biological target: Gal(b1-3)[Fuc(a1-4)]GlcNAc(b1-3)Gal(b1-4)[Fuc(a1-3)]GlcNAc
# Procedure, shortened: as §1
# [20] = biological target: Gal(b1-4)Gal
# Procedure, shortened: as §1
# [21] = biological target: Gal(b1-4)GlcNAc(b1-2)Man(a1-6)[GlcNAc(b1-2)Man(a1-3)]Man(b1-4)GlcNAc(b1-4)GlcNAc
# Procedure, shortened: as §1
# [22] = biological target: Gal(b1-4)GlcNAc(b1-3)Gal(b1-4)GlcNAc(b1-3)Gal(b1-4)GlcNAc(b1-3)Gal(b1-4)GlcNAc(b1-3)Gal(b1-4)GlcNAc(b1-2)Man(a1-3)[Gal(b1-4)GlcNAc(b1-3)Gal(b1-4)GlcNAc(b1-3)Gal(b1-4)GlcNAc(b1-3)Gal(b1-4)GlcNAc(b1-3)Gal(b1-4)GlcNAc(b1-2)Man(a1-6)]Man(b1-4)GlcNAc(b1-4)GlcNAc
# Procedure, shortened: as §1
# [23] = biological target: Gal(b1-4)GlcNAc(b1-3)Gal(b1-4)GlcNAc(b1-3)Gal(b1-4)GlcNAc(b1-3)Gal(b1-4)GlcNAc(b1-3)Gal(b1-4)GlcNAc(b1-2)[Gal(b1-4)GlcNAc(b1-3)Gal(b1-4)GlcNAc(b1-3)Gal(b1-4)GlcNAc(b1-3)Gal(b1-4)GlcNAc(b1-3)Gal(b1-4)GlcNAc(b1-6)]Man(a1-6)[Gal(b1-4)GlcNAc(b1-3)Gal(b1-4)GlcNAc(b1-3)Gal(b1-4)GlcNAc(b1-3)Gal(b1-4)GlcNAc(b1-3)Gal(b1-4)GlcNAc(b1-2)Man(a1-3)]Man(b1-4)GlcNAc(b1-4)[Fuc(a1-6)]GlcNAc
# Procedure, shortened: as §1
# [24] = biological target: Gal3S(b1-4)[Fuc(a1-3)]Glc6S
# Procedure, shortened: as §1
# [25] = biological target: Gal6S(b1-4)GlcNAc6S
# Procedure, shortened: as §1
# [26] = biological target: GalNAc(b1-4)GlcNAc(b1-2)Man
# Procedure, shortened: as §1
# [27] = biological target: GalNAc(b1-4)GlcNAc6S
# Procedure, shortened: as §1
# [28] = biological target: GalNAc3S(b1-4)[Fuc(a1-3)]GlcNAc
# Procedure, shortened: as §1
# [29] = biological target: GlcA(b1-3)Gal
# Procedure, shortened: as §1
# [30] = biological target: GlcNAc(a1-6)Gal(b1-4)GlcNAc
# Procedure, shortened: as §1
binder,measurement,setting,value
B1,glycan array binding signal (z-score),[1],11.8
same,glycan array binding signal (z-score),[2],-0.927
same,glycan array binding signal (z-score),[3],-0.719
same,glycan array binding signal (z-score),[4],-0.627
same,glycan array binding signal (z-score),[5],-0.358
same,glycan array binding signal (z-score),[6],-0.317
same,glycan array binding signal (z-score),[7],5.11
same,glycan array binding signal (z-score),[8],5.14
same,glycan array binding signal (z-score),[9],-0.408
same,glycan array binding signal (z-score),[10],-0.64
same,glycan array binding signal (z-score),[11],-0.294
same,glycan array binding signal (z-score),[12],3.5
same,glycan array binding signal (z-score),[13],-0.412
same,glycan array binding signal (z-score),[14],-0.497
same,glycan array binding signal (z-score),[15],0.278
same,glycan array binding signal (z-score),[16],3.27
same,glycan array binding signal (z-score),[17],-0.165
same,glycan array binding signal (z-score),[18],-0.744
same,glycan array binding signal (z-score),[19],0.459
same,glycan array binding signal (z-score),[20],0.292
same,glycan array binding signal (z-score),[21],-0.044
same,glycan array binding signal (z-score),[22],3.42
same,glycan array binding signal (z-score),[23],5.1
same,glycan array binding signal (z-score),[24],3.23
same,glycan array binding signal (z-score),[25],4.75
same,glycan array binding signal (z-score),[26],-0.783
same,glycan array binding signal (z-score),[27],4.1
same,glycan array binding signal (z-score),[28],-0.099
same,glycan array binding signal (z-score),[29],0.311
same,glycan array binding signal (z-score),[30],-1.18
